# Most compounds without a hit are left out; they make up all but 11% or so of the library.
# G9a inh: inhibitors of human histone lysine methyltransferase G9a. Q96KQ7. G9a H3K9 monomethylation, AlphaScreen, 2 h. Potency, µM (series often up to 102 µM), for the others: at the highest dose activity, negative = inhibition, usual class: inhibitors. 350,000 compounds, 8.8% hits. AID 504332; also: % is scaled to controls: 0 for no effect and ±100 for the full control effect; nearly all actives have a fitted effect of over 75% in size
# Target sequence (Q96KQ7 913-1193 limits assumed): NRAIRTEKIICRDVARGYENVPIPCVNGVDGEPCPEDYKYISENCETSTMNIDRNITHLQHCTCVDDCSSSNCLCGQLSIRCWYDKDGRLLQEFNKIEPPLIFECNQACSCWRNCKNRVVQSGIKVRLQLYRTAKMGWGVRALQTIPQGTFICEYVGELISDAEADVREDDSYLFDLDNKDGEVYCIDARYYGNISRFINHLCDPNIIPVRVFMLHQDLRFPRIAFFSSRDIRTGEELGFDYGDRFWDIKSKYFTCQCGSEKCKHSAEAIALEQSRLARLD
#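 Readings reflect AlphaScreen signal from monomethyl-H3K9 antibody detection. HMT at 20 nM; substrate b-H3K9 500 nM; cofactor SAM 20 uM; 2 h RT reaction; compounds tested as titrations in qHTS with 15 min preincubation.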
# BAZ2B inh: inhibitors of human BAZ2B bromodomain. Q9UIF8. AlphaScreen BAZ2B-H3K14Ac peptide displacement. Potency, µM (titrated, usually from 114 µM), for the others: at the top dose activity change, negative = inhibition, usual class: inhibitors. 360,000 compounds, 4.4% hits; also: % is scaled to controls: 0 for no effect and ±100 for the full control effect; nearly all actives have a fitted effect of over 60% in size
#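 Protein-peptide AlphaScreen: BAZ2B 50 nM, b-H3K14Ac 50 nM, 1x PBS pH 7.4 + 0.01% Tween-20. Preincubation 30 min RT; cpd 30 min RT (top 110 uM); beads 20 min RT, light-protected.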
# VDR inh: vitamin D3 receptor (human) inhibition; P11473; VDR-SRC2-3 peptide fluorescence polarization, 2 h; Potency, µM, for inactives: max response, negative = inhibition, hits mostly inhibitors; 400,000 compounds, 0.93% hits; AID 504847; also: % is scaled to controls: 0 for no effect and ±100 for the full control effect
#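 The screen uses fluorescence polarization to detect compounds that interfere with recruitment of the SRC2-3 coactivator peptide to VDR; plates are read after 2 h at room temperature.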
# JMJD2A Tudor inh: inhibitors of human JMJD2A Tudor domain; Potency, µM (series often up to 114 µM), for the others: at the top dose activity change, negative = inhibition, most hits filed as inhibitors; AID 504339; AlphaScreen JMJD2A-Tudor / H3K4me3 peptide binding; 390,000 compounds, 4.4% hits; also: % is scaled to controls: 0 for no effect and ±100 for the full control effect; nearly all actives have a fitted effect of over 50% in size
# HP1b chromo inh: HP1-beta chromodomain-methylated histone interaction inhibition; P83916; AID 540317; Potency, µM (highest dose often 114 µM), for inactives: top-dose activity change, negative = inhibition, most hits filed as inhibitors; 390,000 compounds, 0.56% hits; AlphaScreen HP1-beta / biotin-H3K9me3 peptide binding; also: nearly all actives have a fitted effect of over 70% in size
# Target sequence (P83916 whole entry, looked up): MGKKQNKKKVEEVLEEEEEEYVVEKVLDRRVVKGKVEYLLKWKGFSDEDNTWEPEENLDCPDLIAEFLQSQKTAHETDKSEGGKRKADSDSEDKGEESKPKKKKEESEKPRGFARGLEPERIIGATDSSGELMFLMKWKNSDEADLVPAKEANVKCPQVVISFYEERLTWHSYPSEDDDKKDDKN
#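 AlphaScreen: HP1-beta (50 nM) preformed 30 min with biotin-H3(1-18)K9me3 peptide (50 nM) in PBS pH 7.4, 0.01% Tween-20. Compound added for 30 min at RT, then streptavidin donor/nickel chelate acceptor beads (10 ug/mL) for 30 min.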
# PLK1 PBD inh: inhibitors of human PLK1 polo-box domain binding; 360,000 compounds, 2.8% hits; Plk1 PBD binding of FITC phosphopeptide, fluorescence polarization; P53350; Potency, µM, inactives show max response, negative = inhibition, actives largely listed as inhibitors; AID 720504; also: series mostly up to about 57 µM; % is scaled to controls: 0 for no effect and ±100 for the full control effect; nearly all actives have a fitted effect of over 65% in size
# Active calls of the source: *; ? = inconclusive; / = no result shown; [ ] = dose if it differs, or a comment. Calls follow the shape of the dose curve; as a rule, active = well fitted curve in the direction sought with a large enough effect; inconclusive = small, poorly fitted or top-dose-only effect, or another doubt; inactive = no such curve, though single readings can be large; an effect the other way counts as inactive or inconclusive. Potency is read from the fitted curve at half-maximal effect.
SMILES,G9a inh,BAZ2B inh,VDR inh,JMJD2A Tudor inh,HP1b chromo inh,PLK1 PBD inh
O=C1OC(c2ccccc2)=C/C1=C/N1CCCCC1,?,50µM*,3%,?,-22%,-9%
CS(=O)(=O)c1ccc(C(=O)N2CCc3ccccc3C2)cc1,7%,/,-2%,-19%,8%,-26%
S=C(NCCCc1cnc[nH]1)NCCCN(Cc1ccc(Cl)cc1)c1ccc(Br)cc1,/,/,3%,4.5µM*,32µM*,/
Cc1cc(NS(=O)(=O)c2ccc(NC(=O)c3cc(-c4cccnc4)nc4ccc(Cl)cc34)cc2)no1,/,-38%,10%,-28%,3%,?
CC(=O)NC(c1cccc([N+](=O)[O-])c1)c1ccc2cccnc2c1O (stereo not drawn),/,38%,-14%,32µM*,36%,-12%
Cc1nn(CCc2nc(-c3ccco3)cs2)c2[nH]c(=O)cc(C(F)(F)F)c12,?,?,-82%,79µM*,?,11µM*
Cc1ccsc1C=C1C(=O)c2ccccc2C1=O,28µM*,?,-7%,?,-7%,?
CN1CCN(C(=S)NC(=O)c2ccco2)CC1,50µM*,?,-9%,16µM*,4%,12%
Cc1cccc(C(=O)Nc2ccc(C(=O)/C=C/c3cccnc3)cc2)c1,?,-23%,?,?,15%,-7%
Cn1c(SCC(=O)N2CCCC2)nc2cccnc21,?,-22%,-6%,8%,31%,-8%
CC(=O)Nc1sc(N/N=C\c2ccc(O)cc2)nc1-c1cccs1,32µM*,?,-23%,40µM*,?,27µM*
CCOC(=O)C(NCc1ccccn1)(NC(=O)c1cccnc1)C(F)(F)F (stereo not drawn),-7%[12.7 µM],56µM*,-3%,63µM*,42%,-9%
CN1CCN(C2=Cc3ccccc3Sc3cc(F)ccc32)CC1,?,?,6%,-34%,-2%,1%
COc1ccc(/C=C/C(=O)Nc2sc(Cc3ccccc3)c(C)c2C(N)=O)cc1,-21%[59 µM],-1%,-5%,-26%,26%,1%
OCCNCCCCOc1ccc(F)cc1,9%[59 µM],3%,5%,-14%,13%,-5%
Cn1cnc(C(=O)N2CCN(c3ccccc3)CC2)c1C(=O)N1CCN(c2ccccc2)CC1,-46%[2.33 µM],56µM*,-15%,28µM*,-17%,?
N#CCSc1ccccc1NC(=O)CN1C(=O)C2CC=CCC2C1=O (stereo not drawn),45µM*,11%,11%,-16%,10%,-6%
Cc1ccccc1N1CC(c2nnc(NC(=O)c3ccco3)s2)CC1=O (stereo not drawn),8.9µM*,?,-2%,-12%,-6%,/
O=C(NCC(c1ccc(F)cc1)N1CCOCC1)c1cccnc1Sc1ccccc1 (stereo not drawn),1%,13%,-12%,5%,19%,-5%
COc1cc(Nc2nc(SCC(=O)c3ccc(Br)cc3)nc3ccccc23)cc(OC)c1,3%[59 µM],-9%,15%,-24%,34%,/
COc1cc(C)c(NC(=O)C(=S)NCCc2ccccc2)cc1C,?,-35%,?,-31%,?,12µM*
COc1cccc(CNc2ncnc3onc(-c4ccc(F)cc4)c23)c1,1%[59 µM],3%[57.1 µM],-4%,-13%,31%,/
O=C(CSc1nc2scc(-c3ccccc3)c2c(=O)[nH]1)NC1CCCCC1,16%,3%,/,/,/,/
Oc1ccc(N=Nc2c(O)ccc3ccccc23)cc1,8.9µM*,6.3µM*,-9%,10µM*,?,-9%
O=C(Cn1nnc(-c2ccccc2)n1)NNC(=O)c1ccccc1,40µM*,-18%,14%,-11%,?,-17%
SMILES,G9a inh,BAZ2B inh,VDR inh,JMJD2A Tudor inh,HP1b chromo inh,PLK1 PBD inh
C=CCn1c(O)c(N=Nc2ccccc2O)c2ccccc21,-15%[2.33 µM],?,-18%,?,6%,14%
Cc1cccc(CSCCNC(=O)C2CCN(S(=O)(=O)Cc3ccccc3)CC2)c1,?,?,13%,-30%,9%,/
CCOc1cc(C#N)c(-n2nnc3c(sc4nc(C)cc(C)c43)c2=O)cc1OCC,16µM*,-16%,-23%,-14%,7%,/
CC1(C)CC(N2CCOCC2)=CC(=[N+]2CCOCC2)C1,40µM*,-15%,-7%,?,?,-15%
CCc1cccc(NC(=O)Cn2c(C(=O)OC)cc3occc32)c1,-2%[59 µM],-14%,-1%,-20%,-9%,/
O=C(Nc1nnc(-c2ccco2)o1)c1ccc(Cl)s1,79µM*,?,2%,0%,56%,4%
Cc1sc(NC(=O)c2ccco2)nc1-c1ccccc1,9%[12.7 µM],-9%,-3%,-16%,25%,-7%
CCCC(=O)Nc1c2c(nn1-c1ccc(C)cc1C)CSC2,22µM*,-5%,-21%,-19%,28%,-1%
Cc1ccc(-c2ccccc2)n1-c1cccc(C(=O)O)c1,50µM*,-35%,-28%,?,-6%,-12%
CCn1cnc2cc(NCc3cccs3)ccc21,45µM*,?,0%,-32%,7%,-18%
O=[N+]([O-])c1cc(Br)c(OCc2nnc(-c3ccccc3)o2)c(Br)c1,28µM*,?,1%,-55%,-3%,-6%
C=CCc1cccc2cc(NC(C)=O)c(=O)oc12,20%[59 µM],9%,-13%,1%[11.4 µM],-16%,27µM*
COc1ccc(N(Cc2cccs2)C(=O)Nc2cccc(Cl)c2)cc1,14%[59 µM],29%,13%,20%,90%,/
CN(C)c1nc(-c2cn(CCC#N)c3ccccc23)cs1,28µM*,?,-19%,50µM*,-15%,27µM*
CCc1ccc(NC(=O)COC(=O)c2nc3nc(C)cc(C)n3n2)cc1,8%[12.7 µM],11%,2%,-7%,21%,-4%
Cc1ccc(Cl)cc1N1CCN(Cc2nc3ccsc3c(=O)[nH]2)CC1,2.8µM*,-37%,3%,-25%[11.4 µM],-17%,30µM*
O=C(NCCCc1nc2ccccc2n1Cc1ccccc1Cl)C1CCCCC1,-2%[59 µM],-16%,19%,3%,32%,/
O=C1C(Cl)=C(NCCN2CCOCC2)C(=O)c2ccccc21,?,-38%,-13%,-35%,?,0%
CCNc1nc(NCC)nc(C(=O)Nc2ccccc2)n1,8%[0.501 µM],10µM*,14%,79µM*,58%,-8%
Cc1ccc2[nH]c(C)cc(=S)c2c1,?,-16%,3%,-33%,-4%,?

# Source: PubChem
